Consider seven compounds from PubChem BioAssay (NCI).

Holding throughout (experiment): NCI-60 one-dose screen, 48 h (100 = growth as untreated, 0 = no growth, -100 = all killed)
One test has as its system DU-145 prostate. The following applies: 10 µM unless noted.
The next test concerns K-562 leukemia. The note with it: 10 µM unless noted.
The test system of a further test is MALME-3M melanoma. The following applies: 10 µM unless noted.
In a further test the test system is MDA-MB-231 breast. The note with it: 10 µM unless noted.
The test system of a further test is RXF 393 renal. The following applies: 10 µM unless noted.
Another test deals with SF-268 CNS. The following applies: 10 µM unless noted.
The next test concerns SF-295 CNS. The note with it: 10 µM unless noted.
The test system of another test is SF-539 CNS. The note with it: 10 µM unless noted.
For the next test, the system named is UACC-257 melanoma. The following applies: 10 µM unless noted.
Another test concerns M14 melanoma. The following applies: 10 µM unless noted.
Another test concerns HCT-15 colon. The note with it: 10 µM unless noted.
The test system of a further test is HT29 colon. The note with it: 10 µM unless noted.
A further test has as its system SNB-75 CNS. The following applies: 10 µM unless noted.
A further test relates to SNB-19 CNS. The note with it: 10 µM unless noted.
Another test deals with U251 CNS. The note with it: 10 µM unless noted.
A further test concerns PC-3 prostate. The note with it: 10 µM unless noted.
In a further test the test system is SK-MEL-5 melanoma. The note with it: 10 µM unless noted.
A further test has as its system UACC-62 melanoma. The note with it: 10 µM unless noted.
In a further test the test system is LOX IMVI melanoma. The note with it: 10 µM.
The next test relates to SK-MEL-28 melanoma. The note with it: 10 µM unless noted.

The panel holds about 83,000 compounds, 20% with a hit somewhere; the sample as a whole holds those more often.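 The test compound was applied at a single concentration to cells in 96-well plates for 48 hours, and percent growth was recorded.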 The source made the active and inactive calls. How the source made its calls: active means growth percent below 10; inactive means the rest.

Regarding `C#CCOc1ccc(/C=N/Nc2nc(-c3ccc(F)cc3)cs2)cc1OC`, the growth is 89% (inactive) with DU-145 prostate; 25% (inactive) with K-562 leukemia; 86.3% (inactive) in the test on MALME-3M melanoma; 73.5% (inactive) in the test with MDA-MB-231 breast; 24% (inactive) in the test on RXF 393 renal; 84.8% (inactive) with SF-268 CNS. In addition, the growth is 79.2% (inactive) with SF-295 CNS; 70.6% (inactive) with SF-539 CNS; 63.7% (inactive) in the test on UACC-257 melanoma; 61.3% (inactive) with M14 melanoma; 41.2% (inactive) with HCT-15 colon; 78.8% (inactive) in the test with HT29 colon. The growth in the test on SNB-75 CNS was 81.8% (inactive); in the test with SNB-19 CNS, 77.5% (inactive); with U251 CNS it was 89.4% (inactive); in the test on PC-3 prostate, 24.2% (inactive); with SK-MEL-5 melanoma it was 3.86% (active); in the test on UACC-62 melanoma it was 46.7% (inactive). The growth in the test with LOX IMVI melanoma was 62.4% (inactive); in the test with SK-MEL-28 melanoma, 76.5% (inactive).

As to `O=C(Nc1ccccc1)N1CCN(c2cc(-c3cn(-c4ccccc4)nc3-c3cccc(O)c3)ccn2)CC1`, the growth with DU-145 prostate is 95.3% (inactive); in the test on K-562 leukemia, 29.5% (inactive); with MALME-3M melanoma, 84% (inactive); with MDA-MB-231 breast, 82.4% (inactive); in the test on RXF 393 renal it was 90.8% (inactive); in the test with SF-268 CNS, 114% (inactive). The growth with SF-295 CNS was 54.8% (inactive); in the test with SF-539 CNS, 89.5% (inactive); with UACC-257 melanoma, 97.4% (inactive); with M14 melanoma it was 69.4% (inactive); in the test with HCT-15 colon, 21.4% (inactive); in the test with HT29 colon, 75.8% (inactive). In addition, the growth is 101% (inactive) with SNB-75 CNS; 81.9% (inactive) with SNB-19 CNS; 63% (inactive) with U251 CNS; 43% (inactive) with PC-3 prostate; 40% (inactive) in the test on SK-MEL-5 melanoma; 50.4% (inactive) in the test with UACC-62 melanoma. In addition, the growth in the test with LOX IMVI melanoma was 69.1% (inactive); with SK-MEL-28 melanoma, 73.2% (inactive).

Consider `C=CC(=O)Nc1ccc(C)c(Oc2ccc(Cl)cc2)c1`, for which the growth is 68.6% (inactive) in the test on DU-145 prostate; 53.2% (inactive) in the test on K-562 leukemia; 73.8% (inactive) in the test on MALME-3M melanoma; 44.1% (inactive) in the test with MDA-MB-231 breast; 38.5% (inactive) in the test on RXF 393 renal; 57.1% (inactive) with SF-268 CNS. For the same compound, the growth in the test with SF-295 CNS is 58% (inactive); in the test on SF-539 CNS, 30.2% (inactive); with UACC-257 melanoma, 66.6% (inactive); in the test with M14 melanoma, 72.3% (inactive); with HCT-15 colon, 49.7% (inactive); with HT29 colon it was 60.2% (inactive). In addition, the growth is -8.04% (active) in the test with SNB-75 CNS; 38% (inactive) with SNB-19 CNS; 36.5% (inactive) with U251 CNS; 56% (inactive) in the test on PC-3 prostate; 53% (inactive) in the test on SK-MEL-5 melanoma; 41.6% (inactive) with UACC-62 melanoma. Further, the growth is 27.8% (inactive) in the test on LOX IMVI melanoma and 72% (inactive) in the test on SK-MEL-28 melanoma.

As for `COc1ccc(/C=C2\C(=N)N=C(SCc3nc4ccccc4[nH]3)NC2=O)cc1`, the growth is 115% (inactive) in the test with DU-145 prostate; 112% (inactive) with K-562 leukemia; 102% (inactive) with MALME-3M melanoma; 105% (inactive) with MDA-MB-231 breast; 122% (inactive) in the test on RXF 393 renal; 109% (inactive) with SF-268 CNS. Besides, the growth in the test on SF-295 CNS is 103% (inactive); in the test with SF-539 CNS, 103% (inactive); in the test on UACC-257 melanoma it was 108% (inactive); in the test with M14 melanoma, 112% (inactive); with HCT-15 colon, 104% (inactive); in the test on HT29 colon it was 116% (inactive). Also, the growth with SNB-75 CNS is 103% (inactive); in the test with SNB-19 CNS, 104% (inactive); with U251 CNS, 101% (inactive); in the test with PC-3 prostate, 122% (inactive); in the test on SK-MEL-5 melanoma it was 101% (inactive); with UACC-62 melanoma, 103% (inactive). For the same compound, the growth in the test with LOX IMVI melanoma is 98.3% (inactive); in the test with SK-MEL-28 melanoma it was 118% (inactive).

In the case of `COc1cc2nc(SCc3ccccc3)n(-c3ccc(Cl)cc3)c(=O)c2cc1OC`, the growth is -10% (active) with DU-145 prostate; 2.35% (active) with K-562 leukemia; -40.8% (active) in the test with MALME-3M melanoma; -6.51% (active) in the test on MDA-MB-231 breast; -38.8% (active) in the test on RXF 393 renal; -12.9% (active) in the test on SF-268 CNS. The growth in the test on SF-295 CNS is -59.9% (active); in the test on SF-539 CNS, -83.6% (active); in the test on UACC-257 melanoma, 38.3% (inactive); in the test with M14 melanoma it was 20.1% (inactive); in the test on HCT-15 colon it was 33.6% (inactive); in the test with HT29 colon it was 45.4% (inactive). The growth with SNB-75 CNS was -49.5% (active); in the test on SNB-19 CNS, -30% (active); with U251 CNS it was -73.1% (active); in the test on PC-3 prostate it was 1.2% (active); in the test with SK-MEL-5 melanoma, 82.9% (inactive); in the test with UACC-62 melanoma, 29.3% (inactive). Also, the growth with LOX IMVI melanoma was -100% (active); in the test on SK-MEL-28 melanoma it was 21.6% (inactive).

In the case of `Nc1nnc(-c2c[nH]c3ccc(Br)cc23)c(-c2c[nH]c3ncc(Br)cc23)n1`, the growth with DU-145 prostate is 55.7% (inactive); in the test on K-562 leukemia, 18.8% (inactive); in the test on MALME-3M melanoma, 39.2% (inactive); in the test with MDA-MB-231 breast, 45.8% (inactive); with RXF 393 renal, 2.79% (active); in the test with SF-268 CNS it was 47.7% (inactive). Also, the growth in the test with SF-295 CNS is 41.2% (inactive); in the test on SF-539 CNS, 41.5% (inactive); in the test on UACC-257 melanoma it was 59.5% (inactive); with M14 melanoma it was 38.6% (inactive); in the test with HCT-15 colon, 26.9% (inactive); in the test on HT29 colon, 43.6% (inactive). Also, the growth in the test with SNB-75 CNS is 50.2% (inactive); in the test with SNB-19 CNS, 47% (inactive); with U251 CNS, 41.8% (inactive); in the test with PC-3 prostate, 29.1% (inactive); in the test on SK-MEL-5 melanoma, 44.2% (inactive); in the test with UACC-62 melanoma it was 25.3% (inactive). The growth was 31.8% (inactive) in the test on LOX IMVI melanoma and 37.5% (inactive) with SK-MEL-28 melanoma.

Consider `O=C(Cn1nc(-c2ccccc2)ccc1=O)N/N=C/c1ccc(N2CCOCC2)cc1`, for which the growth is 101% (inactive) with DU-145 prostate; 88.9% (inactive) in the test with K-562 leukemia; 90.1% (inactive) in the test with MALME-3M melanoma; 104% (inactive) with MDA-MB-231 breast; 111% (inactive) in the test with RXF 393 renal; 98.2% (inactive) in the test on SF-268 CNS. The growth in the test on SF-295 CNS was 88.8% (inactive); in the test with SF-539 CNS, 90.5% (inactive); in the test with UACC-257 melanoma, 99.2% (inactive); with M14 melanoma, 102% (inactive); with HCT-15 colon, 97.2% (inactive); with HT29 colon, 113% (inactive). Further, the growth with SNB-75 CNS is 96.4% (inactive); with SNB-19 CNS it was 89.9% (inactive); in the test with U251 CNS, 93.2% (inactive); in the test with PC-3 prostate, 102% (inactive); in the test with SK-MEL-5 melanoma it was 92.4% (inactive); with UACC-62 melanoma, 83.7% (inactive). Moreover, the figures for the growth with LOX IMVI melanoma and in the test with SK-MEL-28 melanoma were 102% (inactive) and 104% (inactive), respectively.
